Assay: growth modulation of vineyard yeast isolate – strain RM11-1a, OD600, basal, 24 h, primary screen (AID 1177);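 note: cultures grown under basal conditions with no added stressor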
Conditions: S. cerevisiae RM11-1a growth, OD600, 24 h; higher = more signal, called active from +8 up or from −8 down
Note: test concentration not given here.

z-score, inactive:
NC(=O)N1C(=O)C2C(C1=O)C1C=C(CCCO)C2C(c2ccc(CN3CCCC3)cc2)N1Cc1cccc(OC(F)(F)F)c1 (stereo not drawn) -0.219
COc1ccc([Si](C)(C)[C@H]2[C@H](CCn3cc([C@H](O)c4ccccc4)nn3)O[C@@]3(C(=O)N(c4ccccc4)c4ccccc43)[C@@H]2C)cc1 2.12
CCCC=C(CCC)[C@@H](NC(=O)c1ccccc1)c1ccc(C(=O)OC)cc1 -0.363

Assay: growth of efflux-deficient E. coli DRC39 – strain DRC39, OD650, 24 h, E. coli filamentation inducers, primary screen (AID 1178);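 note: growth measured as culture turbidity by optical density at 650 nm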
Conditions: E. coli DRC39 acrAB, higher = more signal, called active from +8 up or from −8 down

z-score, inactive:
COC(=O)[C@@]1(Cc2ccc(F)cc2)[C@H]2c3cc(C(=O)N(C)C)n(CCN4CCOCC4)c3C[C@H]2CN1C(=O)c1ccccc1 0.187
C[N+](C)(C)CCCCCCNC(=O)[C@@H]1C[C@@H]2C(=O)N[C@@H](Cc3ccccc3)C(=O)N2[C@@H]1c1ccc(O)cc1 0.457
CO[C@H]1O[C@H](CO)[C@@H](OC(=O)Nc2ccc(C(F)(F)F)cc2)[C@H](OC(=O)Nc2ccccc2-c2ccccc2)[C@@H]1OC(=O)Nc1ccccc1-c1ccccc1 -1
C=C(CCCC)/C(=C/C[C@H](OC(C)=O)c1cccc(OCCO)c1)c1cc(C(=O)OC)ccc1OC 1.85
COc1ccc([Si](C)(C)[C@H]2[C@H](CCn3cc([C@H](O)c4ccccc4)nn3)O[C@@]3(C(=O)N(C)c4c(Br)cc(C)cc43)[C@@H]2C)cc1 0.566
COCCOC(=O)N1C(=O)[C@@]2(c3cc(C#CC4(O)CCCCCC4)ccc31)[C@H](C(=O)N1CCc3cc(OC)c(OC)cc3C1)[C@H]1C(=O)O[C@H](c3ccccc3)[C@H](c3ccccc3)N1[C@@H]2c1ccc(O)cc1 -0.282
C=CCOC(=O)[C@H]1[C@@H]2C(=O)O[C@@H](c3ccccc3)[C@@H](c3ccccc3)N2[C@@H](c2ccc(OCCOC(=O)[C@H]3C[C@H]4C(=O)NCC(=O)N4[C@H]3c3ccc(O)cc3)cc2)[C@]12C(=O)Nc1ccc(I)cc12 0.157
COCCOC(=O)N1C(=O)[C@@]2(c3cc(C#CC4=CCCCC4)ccc31)[C@H](c1ccc(OCCO)cc1)N1[C@H](c3ccccc3)[C@H](c3ccccc3)OC(=O)[C@H]1[C@@H]2C(=O)N1CCCCCCC1 -0.363
CCOC(=O)C1=C(C(=O)OCC)N(S(=O)(=O)CC[Si](C)(C)C)[C@H](c2ccccc2)CC1 -0.203
C=CCC(OC(C)=O)[C@@H]1[C@@H](N(Cc2cc3ccccc3o2)C(=O)c2ccc(-c3ccccc3)cc2)c2cc(OCCCO)ccc2N1C(=O)c1ccc2ccccc2n1 (stereo partly drawn) 0.965
O=C1O[C@@H](c2ccccc2)[C@@H](c2ccccc2)N2[C@@H](c3ccc(O)cc3)[C@]3(C(=O)Nc4ccc(C#CC5=CCCCC5)cc43)[C@@H](C(=O)N3CCCCCCC3)[C@H]12 0.326
COCCOC(=O)N1C(=O)[C@@]2(c3cc(C#CCC(C(=O)OC)C(=O)OC)ccc31)[C@H](C(=O)N1CCc3cc(OC)c(OC)cc3C1)[C@H]1C(=O)O[C@H](c3ccccc3)[C@H](c3ccccc3)N1[C@@H]2c1ccc(O)cc1 0.992
C=C(/C(=C/C[C@H](OC(=O)c1ccncc1)c1ccccc1OCCO)c1cc(C(=O)OC)ccc1OC)C(C)C -0.822
NCCCC[C@@H]1NC(=O)[C@H]2C[C@@H](C(=O)O)[C@@H](c3cccc(OCCO)c3)N2C1=O 0.191
CCCCN1CC=CC23O[C@@H]4/C=C\CCC(C)OC(=O)C4[C@H]2C(=O)N(C(C)CO)[C@@H]3C1=O (stereo partly drawn) 0.659
CC(=O)c1ccc(C(O)C2C=CC3C(=O)NC(=O)C3N2Nc2ccc(Cl)cc2Cl)cc1 (stereo not drawn) 0.385
C[N+](C)(C)CCCC[C@@H]1NC(=O)[C@H]2C[C@@H](C(=O)NCCCCCNC(=O)CS)[C@@H](c3ccc(O)cc3)N2C1=O 0.902
CN(C)CCCCNC(=O)[C@H]1C[C@H]2C(=O)N[C@@H](Cc3ccccc3)C(=O)N2[C@H]1c1cccc(OCCO)c1 0.553
NC(=O)NCC#Cc1ccc2c(c1)[C@]1(C(=O)N2)[C@H](C(=O)Nc2nc3ccccc3s2)[C@H]2C(=O)O[C@H](c3ccccc3)[C@H](c3ccccc3)N2[C@@H]1c1ccc(OCCO)cc1 0.426
CC(C)CNC(=O)[C@@H]1c2ccccc2C(=O)N(Cc2ccccc2Cl)[C@H]1c1ccc(CO)cc1 0.219

Source: PubChem BioAssay
